Holding throughout (assay): NCI-60 one-dose screen, 48 h (100 = growth as untreated, 0 = no growth, -100 = all killed)
Settings in all cases: 10 µM unless noted

Experiment [1] concerns NCI-H226 lung.
Experiment [2] has as its system NCI-H322M lung.
In experiment [3] the test system is HOP-62 NSCLC.
Experiment [4] relates to NCI-H460 lung.
Experiment [5] has as its system HOP-92 NSCLC.
The subject of experiment [6] is NCI-H522 lung.
Experiment [7] relates to A549/ATCC NSCLC.
Experiment [8] concerns 786-0 renal.
Experiment [9] relates to COLO 205 colon.

The panel holds about 83,000 compounds, 20% with a hit somewhere; the sample as a whole holds those more often.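 Growth was measured after 48 h exposure to one concentration of compound in 96-well plates. Values under 10 count as active.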 A number with no mark means an inactive call. The source made the active and inactive calls.

For the compound `C=CCOC1=CC(=O)c2ccccc2C1=O`, the growth is 100% in [1]; 91.6% in experiment [2]; 95.6% in experiment [3]; 105% in experiment [4]; 114% in experiment [5]; 74% in experiment [6]. Also, the growth in [7] is 91.4%; in [8], 102%; in experiment [9], 110%.

Turning to `COc1ccc(-c2cc(-c3cc(OC)c(OC)c(OC)c3)c(C#N)c(N3CCOCC3)n2)cc1O`, the growth is 108% in experiment [1]; 65.5% in experiment [2]; 68.4% in experiment [3]; 48.1% in [4]; 42.8% in experiment [5]; 58.4% in [6]. The growth in [7] was 65.8%; in experiment [8], 68.9%; in experiment [9], 97.2%.

In the case of `COc1ccc(/C=c2\nc3n(-c4ccccc4)c4nc5c6c(sc5c(=N)n4n-3c2=O)CCCC6)cc1`, the growth in experiment [1] is 69.2%; in experiment [2], 94.6%; in experiment [3] it was 88.1%; in experiment [4] it was 98.1%; in experiment [5], 63.4%; in experiment [6], 83.4%. Moreover, the results for the growth in experiment [7], in [8] and in experiment [9] were 97.4%, 99.5% and 111%, respectively.

As for `O=c1c2cc(F)ccc2sc2c(Nc3cccnc3)nc3ccccc3c12`, the growth in [1] was 90.5%; in experiment [2], 88.8%; in [3], 96.1%; in [4] it was 68.5%; in [5], 75.1%; in experiment [6], 94.3%. Besides, the growth in experiment [7] was 73.7%; in [8], 86.9%; in experiment [9], 85%.

On to `CC(C)(C)c1ccc(/C=C/C(=O)Nc2ccc(O)cc2)cc1`, for which the growth is 65% in experiment [1]; 78% in experiment [2]; 52.2% in [3]; 46.9% in [4]; 106% in experiment [5]; 26.4% in experiment [6]. For the same compound, the results for the growth in experiment [7], in experiment [8] and in experiment [9] were 64.6%, 69.1% and 73.6%, respectively.

Consider `Cc1cc(NCCCCNc2ccnc3cc(Cl)ccc23)nc(Nc2ccc(C(=O)N3CCCCC3)cc2)n1`, for which the growth was 98.6% in experiment [1]; 22.9% in experiment [2]; 21.2% in [3]; 6.46% (active) in experiment [4]; 63.6% in experiment [5]; -42.2% (active) in experiment [6]. Also, the figures for the growth in experiment [7], in [8] and in experiment [9] were 13.1%, -87.6% (active) and -67.8% (active), respectively.

For `Cn1c(-c2c(N)n(Cc3ccc(C(F)(F)F)cc3)c3nc(C#N)c(C#N)nc23)nc2ccccc21`, the growth in experiment [1] is -1.51% (active); in [2] it was -4.98% (active); in experiment [3] it was 21.3%; in [4], 4.01% (active); in experiment [5], -48% (active); in [6], -3.31% (active). Also, the figures for the growth in [7], in [8] and in experiment [9] were 12%, 3.33% (active) and -89.7% (active), respectively.

For `Cc1cc(C(=O)c2ccccc2)c(C)c2c1[nH]c1ccc(Cl)cc12`, the growth was 50.6% in experiment [1]; 42% in [2]; 34.3% in experiment [3]; 5.49% (active) in experiment [4]; 54.8% in [5]; 20.8% in experiment [6]. The growth in experiment [7] was 19.6%; in experiment [8], 24.4%; in experiment [9], -24.8% (active).

Turning to `CCCCNC(=O)Oc1ccc2c(=O)c3sc4c(=O)c5ccccc5c(=O)c4c3c(=O)c2c1`, the growth in experiment [1] is -89% (active); in [2], -96.8% (active); in experiment [3], -79.1% (active); in experiment [4], -74.6% (active); in [5], -30.4% (active); in experiment [6] it was -69.5% (active). Further, the growth was -61.8% (active) in experiment [7], -37% (active) in experiment [8] and -84.9% (active) in experiment [9].

Regarding `NCCCNc1nc2ccccc2c2c(=O)c3cccc(Cl)c3sc12`, the growth in [1] was 59.6%; in experiment [2] it was 22.4%; in experiment [3] it was 19.3%; in experiment [4], -75% (active); in experiment [5], 38.1%; in [6] it was -48.5% (active). Also, the growth in experiment [7] was -2.55% (active); in [8], 33.6%; in [9], -50.6% (active).

Consider `Cc1ccc2nc(NC(=O)CSc3nc(-c4ccccc4)c(C#N)c(=O)n3Cc3ccccc3)sc2c1`, for which the growth in [1] was 85.2%; in [2], 96.4%; in [3], 77.8%; in experiment [4], 98.3%; in [5], 54.9%; in experiment [6], 30.5%. Also, the growth in experiment [7] was 104%; in [8] it was 99.3%; in [9] it was 104%.

On to `Cn1c(=O)c2c(nc(Cl)n2CCl)n(C)c1=O`, for which the growth in experiment [1] was 120%; in [2], 103%; in [3], 115%; in [4] it was 111%; in experiment [5], 97.6%; in experiment [6] it was 84.8%. Moreover, the values for the growth in experiment [7], in [8] and in [9] were 106%, 90.4% and 60.8%, respectively.

For the origin of these results see PubChem BioAssay (NCI).
